Source: PubChem
Hits are enriched below; roughly 17% of the tested compounds scored in any of these assays.
TGFb inhibitor – inhibitors of TGF-b signaling | AID 588855 | Potency, µM (doses to about 46.1 µM), for the others: at the highest dose activity, negative = inhibition, actives largely listed as inhibitors | HepG2 CAGA-GFP TGF-b/SMAD3 reporter, GFP fluorescence, 18 h; TGF-beta stimulated, 500 pg/mL final | 410,000 compounds, 1.2% hits; further: on the % scale 0 is the no-effect control and ±100 the full control effect; nearly all actives have a fitted effect of over 65% in size
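Read-out: total well GFP (ex488/em500-530) summed from mean per-cell fluorescence. Cells: HEPG2 CAGA-GFP, 1% FBS DMEM, 18 h at 37 degrees C with 500 pg/mL final TGF-beta. Unstimulated wells served as the full-inhibition control; stimulated DMSO wells = 0%.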
HT1080NT lethal – kills 2HG-producing HT-1080-NT fibrosarcoma cells | HT-1080-NT fibrosarcoma viability, CellTiter-Glo ATP luminescence, 48 h | Potency, µM (titrated, usually from 46.1 µM), without a hit: top-dose activity, negative = less viability, hits mostly cytotoxic | 360,000 compounds, 1.6% hits | AID 686970;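 further: NT is the 2HG producing partner of a matched IDH1 knockdown line; 0% = DMSO-treated cells and -100% = media-only wells without cells; nearly all actives have a fitted effect of over 55% in size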
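Toxicity toward the 2HG-producing NT line was scored as %Activity, normalised to DMSO and no-cell wells, from CellTiter-Glo luminescence after 48 hours' treatment.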
HT1080 IDH1KD tx – toxicity to HT-1080 IDH1 knockdown cells (counter line); Potency, µM (titrated, usually from 46.1 µM), inactives show at the highest dose activity, negative = toxicity, usual class: cytotoxic; 360,000 compounds, 2% hits; AID 686971; HT-1080 IDH1 knockdown viability, ATP luminescence, 48 h;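 further: 0% = DMSO wells and -100% = cell-free medium wells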
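IDH1KD HT-1080 cells, 750/well, RPMI + 5% FBS; compound pinned after 2 h settling; 48 h, 37 °C; CellTiter-Glo luminescence; % activity normalised to DMSO and no-cell wells; curves fitted, classed by r2 and efficacy.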
HepG2 tox – HepG2 cytotoxicity, counter-screen for TGF-b inhibitors; HepG2 CAGA-GFP viability, ATP luminescence, 18 h; Potency, µM (highest dose often 46.1 µM), for the others: top-dose activity change, negative = cytotoxicity, hits mostly cytotoxic; 410,000 compounds, 0.76% hits
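HepG2 CAGA-GFP cells (1000/well, DMEM with 1% FBS) received compound, then TGF-beta at 500 pg/mL final, and were incubated 18 hours at 37 degrees C. Viability was read by CellTiter-Glo luminescence. Media-only wells were set as complete cell-killing and DMSO as no toxicity.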
TDP1 cell CPT – DT40-hTDP1 cell growth loss with CPT. 420,000 compounds, 12% hits. Potency, µM (titrated, usually from 46.2 µM), for the others: at the top dose activity change, negative = growth inhibition, usual class: inhibitors. AID 686979. chicken DT40 Tdp1-/-;hTDP1 cells + 20 nM CPT, ATP luminescence, 48 h; further: on the % scale 0 is the no-effect control and ±100 the full control effect; nearly all actives have a fitted effect of over 55% in size
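Chicken DT40 Tdp1-/- cells stably complemented with human TDP1 were seeded at 400 cells/well in medium containing 20 nM camptothecin, exposed to pin-transferred compounds, and grown at 37 °C for at least 48 hr. Viability was read as ATP luminescence.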
DT40 TDP1 no CPT – qHTS for Inhibitors of human tyrosyl-DNA phosphodiesterase 1 (TDP1): qHTS in cells in absence of CPT; DT40 Tdp1-/- hTDP1 cells, no CPT, ATP luminescence, 48 h; Potency, µM (doses to about 46.2 µM), without a hit: at the highest dose activity change, negative = growth inhibition, most hits filed as inhibitors; 420,000 compounds, 15% hits; AID 686978, 2013; further: on the % scale 0 is the no-effect control and ±100 the full control effect; nearly all actives have a fitted effect of over 55% in size
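Seeded 400 DT40-hTDP1 cells/well (vehicle DMSO, no 20 nM CPT); pinned compounds; ≥48 hr at 37 °C; CellTiter-Glo luminescence as viability measure.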
Active calls of the source: *; ? = inconclusive; . = no result shown. The call rests on the fitted dose curve; in most records, active means well fitted curve in the direction sought with a large enough effect; inconclusive means small, poorly fitted or top-dose-only effect, or another doubt; inactive means no such curve, though single readings can be large; an effect the other way counts as inactive or inconclusive. Potency means the concentration at half of the fitted maximal effect.

SMILES	TGFb inhibitor	HT1080NT lethal	HT1080 IDH1KD tx	HepG2 tox	TDP1 cell CPT	DT40 TDP1 no CPT
CC(=O)N/N=C/C1=CCC2CC1C2(C)C (stereo unspecified)	-5.1%	-1.1%	-2.6%	-0.6%	0.0%	11.7%
CCc1ccc(NC(=S)NC(=O)CC(C)C)cc1	-10.6%	22.3%	13.6%	-23.9%	?	?
O=C(Cn1cc(C(=O)c2ccccc2)c(=O)c2cc3c(cc21)OCCO3)Nc1ccc(F)c(F)c1	-15.2%	.	.	-12.1%	18.4µM*	?
COc1ccc(CCNC(=O)c2cc(S(=O)(=O)N3CCOCC3)ccc2F)cc1	4.1%	-3.4%	-6.6%	16.5%	?	?
Cc1ccc(S(=O)(=O)N2CCC(=O)N([C@H](COCc3ccc(Cl)c(Cl)c3)Cc3ccccc3)CC2)cc1	.	9.7%	2.8%	.	?	?
CCN(CC)c1ncnc2c1ncn2[C@H]1CN(Cc2ccc(-c3ccccc3)cc2)C[C@@H](CO)O1	?	?	?	-116.1%	?	16.4µM*
Clc1ccc(N2CCN(Cc3ccco3)CC2)cc1	0.9%	1.7%	-0.6%	-4.0%	-23.8%	?
CC(=O)OC1CCC2(C)C(CCC3C2CC(=NO)C2(C)C(C(C)OC(C)=O)CCC32)C1 (stereo unspecified)	6.8%	-4.8%	6.1%	-1.0%	14.6µM*	18.4µM*
COc1cccc(NC(=O)CN(C)C(=O)c2cc(C)oc2C)c1	7.4%	0.9%	1.5%	0.4%	2.0%	24.2%
COc1ccc(/C=c2\[nH]c(=O)/c(=C/c3ccc(OC)c(OC)c3)[nH]c2=O)cc1OC	2.5%	.	.	-14.4%	-1.4%	-23.0%
COc1cccc(NC(=O)Cn2c(=O)n(Cc3ccco3)c(=O)c3cc(OC)c(OC)cc32)c1	?	.	.	-9.5%	-13.6%	-6.2%
O=S(=O)(NCC(c1ccccc1)N1CCNCC1)c1ccc(Cl)cc1 (stereo unspecified)	12.6µM*	?	-16.8%	-101.0%	?	?
O=C(NCc1ccco1)Nc1nnc([C@H]2C[C@H](O)[C@@H](CO)O2)s1	9.6%	15.4%	18.6%	16.5%	-2.6%	-5.4%
CC1CCN(C(=O)c2cc3ccccc3cc2O)CC1	1.8%	4.6%	3.9%	2.3%	-15.2%	6.9%
CCOC(=O)Cc1csc(NS(=O)(=O)c2ccc(Cl)cc2)n1	-3.9%	1.0%	-0.1%	-0.2%	-7.9%	0.5%
Cc1ccc(CNC(=O)CCCCCn2c(=O)c3sccc3n(CC(=O)Nc3ccc(C)c(F)c3)c2=O)cc1	?	.	.	1.6%	-4.5%	?
CCCCN(C(=O)c1ccccc1Cl)C(CC(C)C)c1nc2ccccc2[nH]1 (stereo unspecified)	?	?	?	-7.3%	20.6µM*	?
CCOC(=O)c1ccc(NC(=O)Cc2ccc(-n3c(CC)nc4cccnc43)cc2)cc1	?	.	.	1.2%	18.4µM*	25.9µM*
CCOC(=O)/C(=C\C=C1/Sc2ccccc2N1CC)C(C)=O	275.9%	-18.6%	-14.5%	-31.1%	?	11.6µM*
Cc1ccccc1CNC(=O)C(=O)NCC1CCCN1S(=O)(=O)c1ccccc1 (stereo unspecified)	-16.0%	-0.5%	3.6%	12.0%	?	?
O=C(C1CCN(S(=O)(=O)c2cccc3nsnc23)CC1)N1CC=C(c2ccccc2)CC1	-18.2%	-6.8%	-15.9%	-27.4%	18.4µM*	16.4µM*
COc1ccc(-c2nnc(SCC(=O)Nc3ccc(Cl)cc3)s2)cc1	21.7%	.	.	-5.2%	-22.8%	-19.3%
Fc1ccc2nc(Nc3nc4cc5c(cc4s3)OCO5)sc2c1	?	?	?	-45.9%	?	?
O=C(NCc1ccc(F)cc1)N1[C@H]2CC[C@@H]1C=C(c1ccc(F)cc1OCc1ccccc1)C2	-0.2%	-0.8%	6.5%	-9.5%	?	7.31µM*
COc1cc(/C=C2/NC(=O)N(Cc3ccccc3F)C2=O)cc(OC)c1OC	11.5%	-5.5%	-22.8%	-26.1%	?	16.4µM*
SMILES	TGFb inhibitor	HT1080NT lethal	HT1080 IDH1KD tx	HepG2 tox	TDP1 cell CPT	DT40 TDP1 no CPT
COc1cc(NC(=O)c2ccc(Cl)cc2)c(OC)cc1NC(=O)CN1CCCCC1	4.8%	?	?	-22.5%	?	18.4µM*
O=C(c1ccccc1)N1CCN(c2ncnc3c2cnn3-c2ccccc2)CC1	-4.2%	-11.0%	-7.4%	-19.4%	23.1µM*	20.6µM*
COc1cc(C)cc(C(=O)C=Cc2ccccc2)c1O	?	23.1µM*	?	-55.0%	?	?
Cc1onc(-c2ccccc2)c1CNC(=O)Nc1ccc(C(F)(F)F)cc1	-22.7%	-20.3%	?	-22.6%	?	16.4µM*
O=C(COc1ccc(Cl)cc1)N(Cc1ccccc1)c1nc(-c2ccccc2)cs1	15.4%	8.2%	9.1%	-36.6%	?	25.9µM*
COC(=O)[C@]1(Cc2ccccc2)N[C@H](CN(C)C(=O)Nc2ccc(F)cc2)[C@@H]2C(=O)N(Cc3ccccc3)C(=O)[C@@H]21	?	-17.5%	-19.4%	-5.0%	?	14.6µM*
Cc1ccc2cc3cc(C(=O)N4CCN(c5ccc(Cl)cc5)CC4)oc3nc2c1	15.9%	.	.	2.0%	9.2%	8.3%
CC(=O)Nc1ccc(SCC(=O)c2c(N)n(Cc3ccccc3)c(=O)n(C)c2=O)cc1	-7.5%	-1.0%	5.3%	-6.9%	?	8.2µM*
Cc1nc2cncnc2n(Cc2ccccc2Cl)c1=O	.	.	.	.	-16.4%	-1.5%
CN(C)c1nc(OCCNC(=O)COc2ccc(Cl)cc2Cl)nc(N(C)C)n1	-1.4%	-0.3%	5.9%	-15.0%	7.31µM*	8.2µM*
CCOc1cc(C(=S)N2CCOCC2)ccc1OS(=O)(=O)c1ccc(OC)cc1	1.2%	-3.9%	-10.3%	-12.0%	-3.7%	?
